# Experimental data taken from PubChem BioAssay AID862 (The Scripps Research Institute Molecular Screening Center, 2007).
# Out of some 190,000 compounds screened, about 1,700 (0.89%) were called active. Many of the other results were omitted from the sample, so actives are more common in it than they were. Unmarked numbers belong to inactive results.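 The calls were made as follows: active = inhibition above the mean inhibition across all screened compounds plus 3 SD (cut at about 44% in these data); inactive = the rest.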
# Assay: IL-6 driven STAT3 reporter inhibitors, primary screen, U3A cells, luciferase, luminescence, MLSCN library (AID 862);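 also: 0% = DMSO only wells and 100% = 100 µM nifuroxazide control wells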
# Settings: IL-6 STAT3-luciferase reporter, at 5.5 µM, stronger effect = higher value, host cell line lacks STAT1
row,SMILES,inhibition
1,CCc1cc2c(NC3CCCC3)ncnc2s1,13%
2,Cn1c(N)c(C(=O)COC(=O)/C=C/c2ccc(OC(F)F)cc2)c(=O)n(C)c1=O,26.3%
3,O=C1CCCN1CCCNc1ncnc2c1[nH]c1ccccc12,-56.6%
4,C(=N\Nc1ccc2ccccc2n1)/c1ccc2c(c1)OCO2,91.2% (active)
5,C/C(=N\NC(=O)CSc1nc2ccccc2c(=O)n1-c1ccccc1C)c1cccs1,-9.1%
6,O=C(NCc1ccccc1Cl)C1CCN(S(=O)(=O)N2CCOCC2)CC1,2.3%
7,CC(C)(C)NCCCOc1ccc(Cl)cc1C(C)(C)C,-0.4%
8,Cc1ccc2cc3cc(C(=O)N4CCCCCC4)oc3nc2c1,48.7% (active)
9,O=C(Nc1cccnc1)c1cccc(S(=O)(=O)N2CCCC2)c1,6.6%
10,O=C(Cc1ccccc1)N1CCN(S(=O)(=O)c2ccc([N+](=O)[O-])cc2)CC1,-1.6%
11,O=C(CN1C(=O)c2ccccc2S1(=O)=O)N1CCc2ccccc21,89.1% (active)
12,Cn1ccc(=NC=C(C#N)C#N)c2ccccc21,1.3%
13,CN1c2ccccc2-c2nc3ccccc3n2C1c1ccco1 (centres undefined),14%
14,c1ccc(C2CNCc3c2ccc2ccccc32)cc1 (centres undefined),3.3%
15,Cc1cc(C)c2c(n1)sc1c(=O)n(-c3ccccc3)c(=O)[nH]c12,1.2%
16,COc1ccc(/C(=N\O)c2nccc3cc(OC)c(OC)cc23)cc1OC,-1.8%
17,COc1ccc(N2C(=O)C(O)C2c2ccc(C)cc2)cc1 (centres undefined),-18.4%
18,CCOC(=O)c1[nH]c2c(c1C)C(=O)CC(c1ccc(N(C)C)cc1)C2 (centres undefined),-3.7%
19,O=C(NCc1cccnc1)c1nc(-c2cccs2)no1,1.9%
20,CN(/C(=N/S(=O)(=O)c1cccs1)c1ccccc1)c1ccc(O)cc1,-3.2%
21,CCc1cc(-c2n[nH]c(=S)n2CC(C)C)cs1,5%
22,CC(C)(C)C1CCC(OC(=O)CCC(=O)Nc2ccccc2)CC1 (centres undefined),5.2%
23,O=C(c1ccccc1)c1ccc(OCC(O)CN2CCCC2)cc1 (centres undefined),-2.9%
24,Cc1ccc(-c2cc(C(=O)N/N=C/C=C/c3ccco3)c3ccccc3n2)cc1C,46.8% (active)
25,Nc1ccc(-c2nnc(-c3ccc(-c4ccccc4)cc3)o2)cc1,-2.7%
26,O=c1oc2ccccc2cc1-c1cn(-c2ccccc2)c(=S)[nH]1,108% (active)
27,Cc1nc2ccccc2cc1OCc1ccc(F)cc1,73% (active)
28,CCOc1ccc(NC(=O)CC2C(=O)N(c3ccccc3)C(=O)N2CCOC)cc1 (centres undefined),-0.8%
29,COc1cc(NC(=O)CN(C)S(=O)(=O)c2ccc3nc(C)sc3c2)cc(OC)c1,0.9%
